Assay outcomes deposited in PubChem by Broad Institute.
Hits are enriched below; roughly 2.6% of the tested compounds scored in any of these assays.
p53 mut binder: mutant p53 (human) binding | small molecule microarray binding, anti-GST fluorescence | calls only | 0.4% of 17,000 active | AID 624136;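 active = compounds whose four printed spots each glow above background more than chance allows, each with a p-value under 7%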
NFkB SMM: NF-kappa-B p105 (human) binding; P19838; Small molecule microarray, anti-His fluorescence binding; calls only; 1.3% of 17,000 active;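 active = spot fluorescence over background significantly raised, with a chance value under 7% in all four replicate spots of the compound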;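 note: probe protein is his-tagged human p50 processed subunit at 1 µg/ml; raw spot fluorescence signals with no normalization applied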
p53 PUMA act: restores mutant p53 pathway signaling in SW480 cells. SW480 PUMA-promoter luciferase, p53 mutant reactivation. activation, % at 9.98 µM. 1.5% of 28,000 active. AID 624151; in the data active = activation above about 52%
c-Myc SMM: c-Myc (human) binding; P01106; 1.5% of 17,000 active; calls only; AID 624141; small molecule microarray, His-c-Myc binding, anti-His fluorescence;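 active = spot fluorescence over background with P-value below 7% in all four replicate spots, showing protein binding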;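 note: score is binary with 100 for all four spots passing and 0 otherwise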
Target sequence (P01106 whole entry, looked up): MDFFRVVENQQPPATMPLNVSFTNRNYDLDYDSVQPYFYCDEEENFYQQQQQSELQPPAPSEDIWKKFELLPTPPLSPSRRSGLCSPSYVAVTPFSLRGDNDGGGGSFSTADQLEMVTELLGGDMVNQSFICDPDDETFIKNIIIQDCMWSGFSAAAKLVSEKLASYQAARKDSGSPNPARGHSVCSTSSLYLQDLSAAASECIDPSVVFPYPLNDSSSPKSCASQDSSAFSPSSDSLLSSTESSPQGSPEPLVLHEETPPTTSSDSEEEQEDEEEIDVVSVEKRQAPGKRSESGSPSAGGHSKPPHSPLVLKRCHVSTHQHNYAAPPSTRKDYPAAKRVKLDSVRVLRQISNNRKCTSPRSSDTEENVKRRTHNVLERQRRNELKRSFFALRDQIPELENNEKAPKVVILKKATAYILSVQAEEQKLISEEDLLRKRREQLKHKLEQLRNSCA
STAT3 binder: binds human STAT3 on microarray; P40763; Small molecule microarray, His-STAT3 binding, anti-His fluorescence; calls only; 0.2% of 17,000 active;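 active = compounds whose four printed spots each show fluorescence over background unusually high for their array block, chance value under 7%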
The depositor's hits bear a star; i = inactive; nt = no result given; + = active, no number.

SMILES	p53 mut binder	NFkB SMM	p53 PUMA act	c-Myc SMM	STAT3 binder
COc1ccc(CCC(=O)c2ccc(OC)cc2O)cc1	i	i	58.5*	i	i
COc1ccc(C#Cc2ccc3c(c2)[C@]2(C(=O)N3)[C@H](c3ccc(O)cc3)N3[C@H](c4ccccc4)[C@H](c4ccccc4)OC(=O)[C@H]3[C@@H]2C(=O)N2CCCCCCC2)cc1	+	i	nt	i	+
COC1CC(OC2CCC3(C)C(CCC4(O)C3CC(OC(=O)c3ccccc3)C3(C)C(O)(C(C)=O)CCC43O)C2)OC(C)C1OC1CC(OC)C(OC2OC(C)C(OC3OC(CO)C(O)C(O)C3O)C(OC)C2O)C(C)O1 (stereo not drawn)	i	+	-18.0	+	i
Cc1cc(C)c(C#N)c(SCC(=O)Nc2ccc(C(N)=O)cc2)n1	nt	nt	105.3*	nt	nt
Cc1cc(C(F)(F)F)nc(SCC(=O)Nc2ccc(I)cc2)c1C#N	nt	nt	13.6	nt	nt
C[C@@H]1CN([C@@H](C)CO)C(=O)c2cc(NC(=O)c3ccccc3)ccc2O[C@@H](C)CCCCO[C@H]1CN(C)CC1CCCCC1	i	i	nt	+	i
Cc1ccccc1NC(=O)CSc1nnc(-c2ccc(C(C)(C)C)cc2)n1C	nt	nt	4.9	nt	nt
O=C1c2ccccc2C(=O)N1CC1CCN(Cc2cccc(OCCO)c2)CC1	i	i	nt	+	i
Cc1cc(N(CC(=O)NC2CC3CCC2C3)S(C)(=O)=O)ccc1Br (stereo not drawn)	nt	nt	-11.7	nt	nt
CC(C)C#Cc1cnc2c(c1)C(=O)N([C@H](C)CO)C[C@H](C)[C@@H](CN(C)Cc1cncnc1)O2	nt	nt	-0.7	nt	nt
C[C@@H]1CN([C@@H](C)CO)C(=O)c2cc(NS(=O)(=O)c3cccs3)ccc2O[C@@H](C)CCCCO[C@@H]1CN(C)C(=O)CCC(F)(F)F	i	+	-2.0	i	i
CCc1nnc(SCC(=O)Nc2cccc([N+](=O)[O-])c2)o1	i	i	-3.6	i	i
Cc1ccc(-c2nc3ccccc3o2)cc1NC(=O)COc1ccccc1	i	i	-11.2	i	i
O=C(CNS(=O)(=O)c1ccccc1)Nc1ccc(Br)cc1F	i	i	-7.9	i	i
Clc1ccc(SCc2csc(-c3ccsc3)n2)cc1	nt	nt	60.8*	nt	nt
COC1CC(OC2C(C)OC(OC3C(C)OC(OC4C(C)OCC(OC5C(O)C(O[C@H]6CC[C@@]7(C)C(=CC[C@]8(O)C7CC(OC(=O)c7ccccc7)[C@@]7(C)[C@]8(O)CC[C@@]7(O)C(C)=O)C6)OC(CO)C5OC5OC(CO)C(O)C(O)C5O)C4OC)CC3OC)CC2OC)OC(C)C1O (stereo partly drawn)	i	+	-65.9	+	i
Cc1noc(C)c1S(=O)(=O)N(C)C[C@@H]1OCCCC[C@@H](C)Oc2ccc(N(C)C)cc2C(=O)N([C@@H](C)CO)C[C@H]1C	i	i	0.2	i	i
CCn1cc(CNC(=O)c2cc(-c3cccnc3)nc3ccc(Br)cc23)c(C)n1	nt	nt	-0.2	nt	nt
O=C(NCCc1c[nH]c2ccccc12)NC1CCCCC1	nt	nt	84.2*	nt	nt
Cc1nonc1OCCNc1cc(N2CCCC2)ccc1[N+](=O)[O-]	nt	nt	89.4*	nt	nt
Cc1nn(C(=O)Cn2nc([N+](=O)[O-])cc2C)c(C)c1Cl	i	i	13.8	+	i
Cc1nc2ccc(NC(=S)NCCCO)cc2nc1C	i	i	25.7	+	i
COC(=O)c1ccccc1NC(=O)COc1ccc(C(C)(C)C)cc1Br	nt	nt	3.6	nt	nt
Cc1cc(OCC(=O)NCc2ccccn2)c(C)cc1Br	nt	nt	119.0*	nt	nt
Cc1ccc(N(C(C)C(N)=O)S(C)(=O)=O)cc1C (stereo not drawn)	i	i	3.7	i	i
SMILES	p53 mut binder	NFkB SMM	p53 PUMA act	c-Myc SMM	STAT3 binder
O=C(NCc1ccccc1)[C@@]1(Cc2ccccc2)N=C(c2ccc(OCCCO)cc2)O[C@H]1c1ccccc1	+	i	nt	i	i
CC(C)(Oc1ccc(Cl)cc1)C(=O)NCc1ccco1	nt	nt	3.4	nt	nt
CSc1nc(N)nc(SCC(=O)Nc2ccc(Cl)cc2)c1C#N	nt	nt	27.4	nt	nt
COCCNC(=O)c1cc(-c2cccnc2)nc2ccc(Br)cc12	i	i	11.9	i	i
C[C@@H]1CCCCO[C@@H](CN(C)Cc2ccc(C(=O)O)cc2)[C@H](C)CN([C@H](C)CO)C(=O)c2cc(NS(=O)(=O)c3ccc(Cl)cc3)ccc2O1	nt	nt	9.2	nt	nt
COc1cccc2cc(C(=O)NCc3ccccn3)c(=O)oc12	i	i	84.2*	i	i
COc1ccc2oc(-c3cccc(NC(=O)COc4ccc(Cl)cc4)c3)nc2c1	nt	nt	91.3*	nt	nt
O=C(c1ccc(F)cc1)n1nc(-c2ccc(Cl)cc2)nc1NCc1ccco1	nt	nt	149.6*	nt	nt
CO[C@@H]1CC(OC2CCC3(C)C(CCC45CCC(C6=CC(=O)OC6)C(C)(CCC43)C5=O)C2)O[C@H](C)[C@@H]1O[C@@H]1O[C@H](CO[C@@H]2O[C@H](CO)[C@@H](O)[C@H](O)[C@H]2O)[C@@H](O)[C@H](O)[C@H]1O (stereo partly drawn)	i	i	-85.1	i	i
